This note sets out measurements from the supplement of paper PMC7184167.

Molecules are shown by their SMILES. Structures can show the parent of a compound that is named as a salt.

In this assay the test system is replication-induced senescent mouse newborn dermal fibroblasts (NBF). The assay is described as follows: relative cell viability of senescent cells (fraction); higher = less killing of senescent cells. The settings on record: 1 µM; 3 days. The procedure:
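Replication-induced senescent newborn mouse skin fibroblasts (NBFs) in 24-well plates were treated with a Selleck FDA-approved drug library at 1 µM for 3 days.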
Turning to `Nc1ccc(S(=O)(=O)Nc2ncccn2)cc1` [Sulfadiazine], the relative cell viability came out at 1.11. In the case of `CCCCCOC(=O)Nc1nc(=O)n([C@@H]2O[C@H](C)[C@@H](O)[C@H]2O)cc1F` [Capecitabine], the relative cell viability amounted to 0.891. As to `CC(=O)OCC(=O)[C@@]12N=C(C)O[C@@H]1C[C@H]1[C@@H]3CCC4=CC(=O)C=C[C@]4(C)[C@H]3[C@@H](O)C[C@@]12C` [Deflazacort], the relative cell viability stood at 1.04. In turn, `CC(=O)O[C@@]12CO[C@@H]1C[C@H](O)[C@@]1(C)C(=O)[C@H](O)C3=C(C)[C@@H](OC(=O)[C@H](O)[C@@H](NC(=O)OC(C)(C)C)c4ccccc4)C[C@@](O)([C@@H](OC(=O)c4ccccc4)[C@H]21)C3(C)C` [Docetaxel] yielded a relative cell viability of 0.565. Consider `COc1ccc([C@]2(C#N)CC[C@@H](C(=O)O)CC2)cc1OC1CCCC1` [Cilomilast], for which the relative cell viability was 0.332. As to `COc1cc2nc(N(C)CCCNC(=O)C3CCCO3)nc(N)c2cc1OC` (stereo not given) [Alfuzosin HCl], the relative cell viability was determined as 0.96. Compound `CNC(=O)c1cc(Oc2ccc(NC(=O)Nc3ccc(Cl)c(C(F)(F)F)c3)cc2)ccn1` [Sorafenib Tosylate] came in with a relative cell viability of 0.528. `Cc1cn([C@H]2C=C[C@@H](CO)O2)c(=O)[nH]c1=O` [Stavudine (d4T)] displayed a relative cell viability of 0.893. `O=S(=O)(c1cccc2cnccc12)N1CCCNCC1` [Fasudil (HA-1077) HCl] had a relative cell viability of 1.14. `CC(C)(C#N)c1cc(Cn2cncn2)cc(C(C)(C)C#N)c1` [Anastrozole]: the relative cell viability is 0.993.

With `CNC(=O)c1ccccc1Sc1ccc2c(/C=C/c3ccccn3)n[nH]c2c1` [Axitinib], the relative cell viability worked out at 0.908. `Clc1ccccc1C(c1ccccc1)(c1ccccc1)n1ccnc1` [Clotrimazole] returned a relative cell viability of 1.01. As to `COc1ccccc1OCC(O)CN1CCN(CC(=O)Nc2c(C)cccc2C)CC1` (stereo not given) [Ranolazine], the relative cell viability came to 0.994.

`CCCOc1ccc(C(=O)OCCN(CC)CC)cc1N` [Proparacaine HCl] came in with a relative cell viability of 0.992. In the case of `O=C(c1cc(Cc2n[nH]c(=O)c3ccccc23)ccc1F)N1CCN(C(=O)C2CC2)CC1`, the relative cell viability is 1.09.

`CN1CCN(c2ccc3nc(-c4c(N)c5c(F)cccc5[nH]c4=O)[nH]c3c2)CC1` [Dovitinib (TKI-258, CHIR-258)]: the relative cell viability was 0.589. Take `COc1ccc(-n2nc(C(N)=O)c3c2C(=O)N(c2ccc(N4CCCCC4=O)cc2)CC3)cc1` [Apixaban]: the relative cell viability was determined as 0.89.

In the case of `C[C@@H]1CN(c2c(F)c(N)c3c(=O)c(C(=O)O)cn(C4CC4)c3c2F)C[C@H](C)N1` [Sparfloxacin], the relative cell viability is 0.71. As for `CCCNC(C)C(=O)Nc1ccccc1C` (stereo not given) [Prilocaine], the relative cell viability was determined as 0.827. For `Cc1cn([C@@H]2C[C@@H](O)[C@H](CO)O2)c(=O)[nH]c1=O` [Telbivudine], the relative cell viability came to 1. Take `C[C@]12CC[C@@H]3c4ccc(O)cc4CC[C@H]3[C@@H]1CC[C@@H]2O` [Estradiol]: the relative cell viability came out at 1.13. In the case of `CC1Cc2ccccc2N1NC(=O)c1ccc(Cl)c(S(N)(=O)=O)c1` (stereo not given) [Indapamide], the relative cell viability was found to be 0.965. As for `COc1ccc2[nH]cc(CCNC(C)=O)c2c1` [Melatonin], the figure is 1.05.

The compound `C[C@H](CCC(=O)O)[C@H]1CC[C@H]2[C@@H]3[C@@H](O)C[C@@H]4C[C@H](O)CC[C@]4(C)[C@H]3CC[C@]12C` [Ursodiol] registered a relative cell viability of 0.448. Under `C[C@](N)(Cc1ccc(O)c(O)c1)C(=O)O` [Methyldopa] stands 0.971; under `CCc1cc(C(N)=S)ccn1` [Ethionamide], 0.932. Turning to `COc1ccccc1OCC(O)CO` (stereo not given) [Guaifenesin], the relative cell viability is 1.12. Compound `CN(C)[C@@H](CCOc1cccc2ccccc12)c1ccccc1` [Dapoxetine HCl] displayed a relative cell viability of 1.08.

As to `CC(C)CN(C[C@@H](O)[C@H](Cc1ccccc1)NC(=O)O[C@H]1CCOC1)S(=O)(=O)c1ccc(N)cc1` [Amprenavir], the relative cell viability stood at 1.06. As for `CCn1cc(C(=O)O)c(=O)c2cc(F)c(N3CCN(C)CC3)cc21` [Pefloxacin Mesylate], the figure is 0.993; as for `CNCc1ccc(-c2[nH]c3cc(F)cc4c3c2CCNC4=O)cc1`, 0.0458. `CN/C(=N\CCSCc1nc[nH]c1C)NC#N` [Cimetidine]: the relative cell viability was 1.01.

On to `Cc1ccc(NC(=O)c2ccc(CN3CCN(C)CC3)cc2)cc1Nc1nc(-c2cccnc2)cs1` [Masitinib (AB1010)], for which the relative cell viability was determined as 0.602. Under `C[C@H]1[C@H](NC(=O)/C(=N\OC(C)(C)C(=O)O)c2csc(N)n2)C(=O)N1S(=O)(=O)O` [Aztreonam] stands 1.06; under `COc1cc2nccc(Oc3ccc(NC(=O)NC4CC4)c(Cl)c3)c2cc1C(N)=O` [Lenvatinib (E7080)], 0.123.
